# According to PubChem BioAssay:
# Activity calls are given as the source filed them.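 How the source made its calls: active means viability at or under a set limit in both replicates, limit being median viability minus 3 SD (cut at about 48% in these data, passing the limit was not always enough); inconclusive means at or under the limit in just one replicate; inactive means at or above the limit in both replicates.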
# Assay: H69AR cell proliferation blockers – human, duplicate replicates, primary screen (AID 580);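 further: 100% = mean luminescence of untreated wells and 0% = no signal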
# Conditions: H69AR lung tumor cells viability, ATP luminescence, 72 h; at 10 µM; hits give low values
row,SMILES,viability
1,CC[N+](C)(C)c1cccc(O)c1,95% (inactive)
2,NC(Cc1ccc(Oc2ccc(O)cc2)cc1)C(=O)O (stereo not given),80.8% (inactive)
3,COCCN(C(=O)CCC(=O)Nc1ccccn1)C(C(=O)NC1CCCC1)c1ccc(OC)cc1 (stereo not given),111% (inactive)
4,Cc1ncc([N+](=O)[O-])n1CC(O)CCl (stereo not given),104% (inactive)
5,CCCCOc1ccc(CC(=O)NO)cc1,54.2% (inactive)
6,Nc1ccc2cn[nH]c2c1,93.1% (inactive)
7,CCC(=NC(C)c1ccccc1)c1c(O)n(C)c(=O)n(C)c1=O (stereo not given),90.7% (inactive)
8,C[C@]12C[C@H](O)[C@H]3[C@@H](CCC4=CC(=O)CC[C@@]43C)[C@@H]1CC[C@@H]2C(=O)CO,88.3% (inactive)
9,OCCOCCN1CCN(C(c2ccccc2)c2ccc(Cl)cc2)CC1 (stereo not given),98.3% (inactive)
10,Cn1cc(NC(=O)c2cc(NC(=O)c3cc(NC=O)cn3C)cn2C)cc1C(=O)NCCC(=N)N,83.1% (inactive)
11,Cn1c(SCC(=O)N2CCOCC2)nnc1-c1cnccn1,109% (inactive)
12,CC(=O)C1=C(O)C(=O)N(Cc2cccnc2)C1c1ccccc1 (stereo not given),105% (inactive)
13,Cc1cccc(Nc2ccccc2C(=O)O)c1C,99.4% (inactive)
14,CCOC(=O)c1c(NCc2ccc3c(c2)OCO3)c2ccccc2[nH]c1=O,87.3% (inactive)
15,C[C@]12CC[C@H]3[C@@H](CCC4=CC(=O)CC[C@@]43C)[C@@H]1CC[C@@H]2C(=O)CO,78.6% (inactive)
16,COc1ccc2cc([C@H](C)C(=O)O)ccc2c1,94.8% (inactive)
17,CCC(NC(C)C)C(O)c1ccc(O)c2[nH]c(=O)ccc12 (stereo not given),94.4% (inactive)
18,COc1cc2nc(N3CCN(C(=O)C4CCCO4)CC3)nc(N)c2cc1OC (stereo not given),91.6% (inactive)
19,CN1Cc2c(N)cccc2C(c2ccccc2)C1 (stereo not given),102% (inactive)
20,C[C@H]1C[C@H]2[C@@H]3CCC4=CC(=O)C=C[C@]4(C)[C@@]3(Cl)[C@@H](O)C[C@]2(C)[C@@]1(O)C(=O)CO,97.5% (inactive)

row,SMILES,viability
1,C[C@]12CC[C@@H]3c4ccc(O[C@@H]5O[C@H](C(=O)O)[C@@H](O)[C@H](O)[C@H]5O)cc4CC[C@H]3[C@@H]1C[C@@H](O)[C@@H]2O,102% (inactive)
2,Cc1c(C(=O)O)sc2ncn(C)c(=O)c12,103% (inactive)
3,O=c1ccc(S(=O)(=O)N2CCC(Cc3ccccc3)CC2)c[nH]1,95.3% (inactive)
4,CCn1cc(C(=O)O)c(=O)c2cnc(N3CCNCC3)nc21,107% (inactive)
5,Nc1nnc(-c2cccc(Cl)c2Cl)c(N)n1,97.1% (inactive)
6,O=C(O)CCCCCCC1C(=O)NC(=O)N1CCC(O)C1CCCCC1 (stereo not given),99.3% (inactive)
7,COc1ccc(CN(CCN(C)C)c2ccccn2)cc1,93.9% (inactive)
8,O=C(NCC1CCCCN1)c1cc(OCC(F)(F)F)ccc1OCC(F)(F)F (stereo not given),97.9% (inactive)
9,c1ccc2nc(-c3nc4ccccc4[nH]3)ccc2c1,66.6% (inactive)
10,CCCC(=O)Nc1ncnc2c1ncn2[C@@H]1O[C@@H]2COP(=O)(O)O[C@H]2[C@H]1OC(=O)CCC,104% (inactive)
11,COc1cc(OC)c(NC(=O)c2ccco2)cc1Cl,84.7% (inactive)
12,O=S(=O)(c1ccc(OCC(O)CN2CCC(Cc3ccccc3)CC2)cc1)N1CCOCC1 (stereo not given),84.8% (inactive)
13,C/C(N)=C(/C#N)C(=O)COC(=O)CCSc1ccccc1,101% (inactive)
14,CCCC(=O)O[C@]1(C(=O)COC(C)=O)CC[C@H]2[C@@H]3C[C@H](F)C4=CC(=O)C=C[C@]4(C)[C@@]3(F)[C@@H](O)C[C@@]21C,95.6% (inactive)
15,Cn1c(-c2ccccc2)cc(=O)c2ccccc21,96.6% (inactive)
16,Cc1cccc(C)c1NC(=O)C1CCCCN1C (stereo not given),99.7% (inactive)
17,CCC(NC(C)C)C(O)c1ccc(O)c(O)c1 (stereo not given),85% (inactive)
18,C=C(c1cccc2ccccc12)P(=O)(O)O,92.9% (inactive)
19,COC(=O)CSc1nc(C)c(C(C)=O)cc1C#N,90.1% (inactive)
20,C[C@]12CC[C@@H]3c4ccc(O)cc4CC[C@H]3[C@@H]1CC[C@@H]2OC(=O)CCC(=O)O,105% (inactive)
